Measured values reported in PubChem BioAssay.
“And” between values parts separate entries of the source, which are not always exact repeats. Identical values can stand only once. The source made the active and inactive calls. Cut-off read from the data, not from the text of the source: active = inhibition above about 80%; inactive = the rest.
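Note: cells exposed for 96 hours before readout.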

Experiment: ICB984 medulloblastoma cell growth inhibition, synergistic combos for chromothripsis tumors, cisplatin or BGB combos (AID 1671451);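 note: 0% = vehicle DMSO and 100% = killing by high DMSO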
Details: ICB984 medulloblastoma cells, drug combinations, measured here: 5 uM single agent, at 5 µM, stronger effect = higher value
`COc1ccccc1S(=O)(=O)Nc1ccc2c(c1)CN(C)C(=O)N2` showed an inhibition of -15.3%.
For `Cc1cc(C#N)cc(C)c1Oc1nc(Nc2ccc(C#N)cc2)nc(N)c1Br`, the inhibition was -18.9%.
In the case of `Nc1ncn(C2OC(CO)C(O)C2O)c(=O)n1` (stereo not drawn), the inhibition is reported as -4.38%.
In the case of `Cc1cc(C)c(Nc2ccnc(Nc3ccc(C#N)cc3)n2)c(C)c1`, the inhibition is reported as -22%.
In the case of `COc1ccc(CC(N)C(=O)NC2C(CO)OC(n3cnc4c(N(C)C)ncnc43)C2O)cc1` (stereo not drawn), the inhibition is reported as -9.41% and -1.15%.
With `O=c1ccn(C2OC(CO)C(O)C2O)c(=O)[nH]1` (stereo not drawn) the inhibition was 7.59% and -39.4%.
In the case of `CC=C1NC(=O)C2CSSCCC=CC(CC(=O)NC(C(C)C)C(=O)N2)OC(=O)C(C(C)C)NC1=O` (stereo not drawn), the inhibition is reported as 81.2% and 80.4%.
For `CN(C)CC(=O)Nc1ccc2[nH]c(=O)c3ccccc3c2c1`, the inhibition was -18.7% and -14.3% and -10.6%.
With `CC1OC(n2cc(F)c(=O)[nH]c2=O)C(O)C1O` (stereo not drawn) the inhibition was -21.2%.
In the case of `Nc1ccn(C2OC(CO)C(O)C2(F)F)c(=O)n1` (stereo not drawn), the inhibition is reported as -32.2% and -6.79% and -21%.
With `Cc1cn(C2CC(N=[N+]=[N-])C(CO)O2)c(=O)[nH]c1=O` (stereo not drawn) the inhibition was -29% and -10.5%.
Work on `CC(C=CC(=O)NO)=CC(C)C(=O)c1ccc(N(C)C)cc1` (stereo not drawn) yielded an inhibition of -13.2%.
`NC(=S)NN=Cc1ncccc1N` showed an inhibition of -38.9%.
`CC(C)(C#N)c1ccc(N2C(=O)OCc3cnc4ccc(-c5cnc6ccccc6c5)cc4c32)cc1` gave an inhibition of -21.9%.
Work on `CC1CN(c2c(F)c(N)c3c(=O)c(C(=O)O)cn(C4CC4)c3c2F)CC(C)N1` (stereo not drawn) yielded an inhibition of -29.6%.
In the case of `CCCCN(Cc1ccc(C(=O)NO)cc1)C(=O)Nc1ccccc1`, the inhibition is reported as -6.18% and 2.93%.
With `O=c1[nH]cnc2c1ncn2C1OC(CO)C(O)C1O` (stereo not drawn) the inhibition was -3.92% and -14.5%.
`Cc1cc(C=CC#N)cc(C)c1Nc1ccnc(Nc2ccc(C#N)cc2)n1` gave an inhibition of -25.1%.
For `CC(Oc1cc(-c2cnn(C3CCNCC3)c2)cnc1N)c1c(Cl)ccc(F)c1Cl` (stereo not drawn), the inhibition was -10.6%.
`O=C(O)c1cc2cccc([N+](=O)[O-])c2[nH]1` showed an inhibition of -25.3%.
Molecule `O=c1[nH]c(=O)n(C2CC(O)C(CO)O2)cc1I` (stereo not drawn) has an inhibition of 4.46%.

Experiment: LFS_MB_1R medulloblastoma cell growth inhibition, synergistic combos for chromothripsis tumors, cisplatin or BGB combos (AID 1671452)
Details: LFS_MB_1R medulloblastoma cells, at 0.5 µM, stronger effect = higher value
In the case of `COc1ccccc1S(=O)(=O)Nc1ccc2c(c1)CN(C)C(=O)N2`, the inhibition is reported as -15.2% (inactive).
For `Cc1cc(C#N)cc(C)c1Oc1nc(Nc2ccc(C#N)cc2)nc(N)c1Br`, the inhibition was -14.8% (inactive).
For `Nc1ncn(C2OC(CO)C(O)C2O)c(=O)n1` (stereo not drawn), the inhibition was 1.69% (inactive).
With `Cc1cc(C)c(Nc2ccnc(Nc3ccc(C#N)cc3)n2)c(C)c1` the inhibition was -25.5% (inactive).
With `COc1ccc(CC(N)C(=O)NC2C(CO)OC(n3cnc4c(N(C)C)ncnc43)C2O)cc1` (stereo not drawn) the inhibition was 31.4% (inactive) and 64.5% (inactive).
In the case of `O=c1ccn(C2OC(CO)C(O)C2O)c(=O)[nH]1` (stereo not drawn), the inhibition is reported as -5.2% (inactive) and -14.4% (inactive).
For `CC=C1NC(=O)C2CSSCCC=CC(CC(=O)NC(C(C)C)C(=O)N2)OC(=O)C(C(C)C)NC1=O` (stereo not drawn), the inhibition was 95.1% (active) and 99.5% (active).
For `CN(C)CC(=O)Nc1ccc2[nH]c(=O)c3ccccc3c2c1`, the inhibition was -13.8% (inactive) and -13.5% (inactive) and -14% (inactive).
With `CC1OC(n2cc(F)c(=O)[nH]c2=O)C(O)C1O` (stereo not drawn) the inhibition was -23.1% (inactive).
With `Nc1ccn(C2OC(CO)C(O)C2(F)F)c(=O)n1` (stereo not drawn) the inhibition was -17.1% (inactive) and -7.38% (inactive) and 7.19% (inactive).
With `Cc1cn(C2CC(N=[N+]=[N-])C(CO)O2)c(=O)[nH]c1=O` (stereo not drawn) the inhibition was -35.4% (inactive) and -15.1% (inactive).
With `CC(C=CC(=O)NO)=CC(C)C(=O)c1ccc(N(C)C)cc1` (stereo not drawn) the inhibition was 87.3% (active).
With `NC(=S)NN=Cc1ncccc1N` the inhibition was -7% (inactive).
For `CC(C)(C#N)c1ccc(N2C(=O)OCc3cnc4ccc(-c5cnc6ccccc6c5)cc4c32)cc1`, the inhibition was -13.4% (inactive).
For `CC1CN(c2c(F)c(N)c3c(=O)c(C(=O)O)cn(C4CC4)c3c2F)CC(C)N1` (stereo not drawn), the inhibition was -11.6% (inactive).
In the case of `CCCCN(Cc1ccc(C(=O)NO)cc1)C(=O)Nc1ccccc1`, the inhibition is reported as -0.52% (inactive) and 4.37% (inactive).
With `O=c1[nH]cnc2c1ncn2C1OC(CO)C(O)C1O` (stereo not drawn) the inhibition was -44.3% (inactive) and -17.7% (inactive).
For `Cc1cc(C=CC#N)cc(C)c1Nc1ccnc(Nc2ccc(C#N)cc2)n1`, the inhibition was -21.6% (inactive).
With `CC(Oc1cc(-c2cnn(C3CCNCC3)c2)cnc1N)c1c(Cl)ccc(F)c1Cl` (stereo not drawn) the inhibition was -9.48% (inactive).
In the case of `O=C(O)c1cc2cccc([N+](=O)[O-])c2[nH]1`, the inhibition is reported as -25.3% (inactive).
With `O=c1[nH]c(=O)n(C2CC(O)C(CO)O2)cc1I` (stereo not drawn) the inhibition was -47.8% (inactive).

Same assay, conditions: LFS_MB_1R medulloblastoma cells, measured here: combination with BGB IC40, at 0.05 µM, stronger effect = higher value
Molecule `COc1ccccc1S(=O)(=O)Nc1ccc2c(c1)CN(C)C(=O)N2` has an inhibition of -24.6%.
For `Cc1cc(C#N)cc(C)c1Oc1nc(Nc2ccc(C#N)cc2)nc(N)c1Br`, the inhibition was -38.9%.
For `Nc1ncn(C2OC(CO)C(O)C2O)c(=O)n1` (stereo not drawn), the inhibition was -18.7%.
`Cc1cc(C)c(Nc2ccnc(Nc3ccc(C#N)cc3)n2)c(C)c1` showed an inhibition of -43.1%.
For `COc1ccc(CC(N)C(=O)NC2C(CO)OC(n3cnc4c(N(C)C)ncnc43)C2O)cc1` (stereo not drawn), the inhibition was 0.687% and -51.1%.
With `O=c1ccn(C2OC(CO)C(O)C2O)c(=O)[nH]1` (stereo not drawn) the inhibition was -12.7% and -13.9%.
In the case of `CC=C1NC(=O)C2CSSCCC=CC(CC(=O)NC(C(C)C)C(=O)N2)OC(=O)C(C(C)C)NC1=O` (stereo not drawn), the inhibition is reported as 91.6% and 93.4%.
With `CN(C)CC(=O)Nc1ccc2[nH]c(=O)c3ccccc3c2c1` the inhibition was -3.83% and -23.1% and -25.7%.
With `CC1OC(n2cc(F)c(=O)[nH]c2=O)C(O)C1O` (stereo not drawn) the inhibition was -35.1%.
For `Nc1ccn(C2OC(CO)C(O)C2(F)F)c(=O)n1` (stereo not drawn), the inhibition was -7.29% and 0.139% and -43.6%.
In the case of `Cc1cn(C2CC(N=[N+]=[N-])C(CO)O2)c(=O)[nH]c1=O` (stereo not drawn), the inhibition is reported as -33.7% and -15%.
`CC(C=CC(=O)NO)=CC(C)C(=O)c1ccc(N(C)C)cc1` (stereo not drawn) showed an inhibition of 4.15%.
Work on `NC(=S)NN=Cc1ncccc1N` yielded an inhibition of -3.08%.
In the case of `CC(C)(C#N)c1ccc(N2C(=O)OCc3cnc4ccc(-c5cnc6ccccc6c5)cc4c32)cc1`, the inhibition is reported as -7.9%.
In the case of `CC1CN(c2c(F)c(N)c3c(=O)c(C(=O)O)cn(C4CC4)c3c2F)CC(C)N1` (stereo not drawn), the inhibition is reported as 17.7%.
With `CCCCN(Cc1ccc(C(=O)NO)cc1)C(=O)Nc1ccccc1` the inhibition was -26.5% and -6.78%.
For `O=c1[nH]cnc2c1ncn2C1OC(CO)C(O)C1O` (stereo not drawn), the inhibition was -7.53% and -27.6%.
`Cc1cc(C=CC#N)cc(C)c1Nc1ccnc(Nc2ccc(C#N)cc2)n1` showed an inhibition of -25.9%.
`CC(Oc1cc(-c2cnn(C3CCNCC3)c2)cnc1N)c1c(Cl)ccc(F)c1Cl` (stereo not drawn) showed an inhibition of 5.36%.
For `O=C(O)c1cc2cccc([N+](=O)[O-])c2[nH]1`, the inhibition was -24.6%.
`O=c1[nH]c(=O)n(C2CC(O)C(CO)O2)cc1I` (stereo not drawn) showed an inhibition of -9.63%.
